The values below come from PubChem BioAssay AID1224921 (Broad Institute, 2016).

About 350 (25%) of roughly 1,400 compounds were called active. About 2% were inconclusive and are not listed. The list is a sample of the results. Results with a measured potency or affinity are listed apart. Unmarked numbers belong to inactive results. The rule behind the calls is not given here.

The experiment can be described thus: C. difficile growth inhibition, confirmation, 4-point retest (AID 1224921).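 Note: plate controls were DMSO wells for no effect and levofloxacin 16 µg/mL wells for full effect.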 The following applies: Clostridioides difficile clinical isolate growth, OD600, 24 h, hits give low values; at 30 µM unless noted.
In the case of `C[C@@H](C(=O)N(C)C[C@H]1OCc2ccccc2-c2ccccc2C(=O)N([C@@H](C)CO)C[C@@H]1C)c1ccccc1`, the max activity is -9.53% [at 8 µM].

Turning to `C[C@@H]1CCCCO[C@H](CN(C)S(=O)(=O)c2ccc(Cl)cc2)[C@H](C)CN([C@@H](C)CO)C(=O)c2cc(N(C)C)ccc2O1`, the max activity is 25.4%. Next, `O=C(N[C@H]1C=C[C@@H](CC(=O)N2CCOCC2)O[C@H]1CO)c1cccc(F)c1`: 9.04%. Next, `C[C@@H]1CN([C@H](C)CO)C(=O)c2cc(C#C[C@@H](C)O)cnc2O[C@@H]1CN(C)Cc1ccc(-c2ccccc2)cc1`: -9.01% [at 1.95 µM]; `C[C@@H]1CCCCO[C@@H](CN(C)CC2CC2)[C@H](C)CN([C@H](C)CO)C(=O)c2cc(NC(=O)Nc3cccc4ccccc34)ccc2O1`: 12.9%. The figure for `COCC(=O)Nc1ccc2c(c1)C(=O)N(C)C[C@@H](OC)[C@H](C)CN(C(=O)CN1CCOCC1)[C@H](C)CO2` is -15.1% [at 2.1 µM]; for `C[C@H]1CN([C@@H](C)CO)C(=O)c2cc(NC(=O)CCC(F)(F)F)ccc2O[C@H]1CN(C)Cc1ccc(-c2ccccc2)cc1` it is 46.6%; for `CO[C@H]1CN(C)C(=O)c2cc(NC(=O)Nc3cccc(F)c3)ccc2OC[C@H](C)N(C)C[C@H]1C` it is -7.19% [at 0.5 µM]. With `COc1ccc([Si](C)(C)[C@H]2[C@H](CCO)O[C@@]3(C(=O)N(C)c4ccccc43)[C@@H]2C)cc1`, the max activity is 12.6% [at 8 µM]. Next, `CCCC#Cc1ccc2c(c1)O[C@@H](CN(C)Cc1ccncc1)[C@H](C)CN([C@H](C)CO)S2(=O)=O`: 15.9%; `COc1cccc(S(=O)(=O)Nc2ccc3c(c2)[C@H]2C[C@@H](CC(=O)NC4CCCCC4)O[C@@H](CO)[C@H]2O3)c1`: -11.1% [at 1.95 µM]; `O=C(C[C@H]1C[C@H]2c3cc(NC(=O)Nc4ccc(C(F)(F)F)cc4)ccc3O[C@H]2[C@@H](CO)O1)NC1CCCCC1`: -14.7% [at 1.95 µM]. As to `COc1ccc(S(=O)(=O)N(C)C[C@@H]2Oc3ccc(NC(=O)CCCN(C)C)cc3CC(=O)N([C@@H](C)CO)C[C@H]2C)cc1`, the max activity is -7.02% [at 1.95 µM]. On to `CCC(=O)Nc1ccc2c(c1)C(=O)N(C)C[C@@H](OC)[C@@H](C)CN[C@@H](C)CO2`, for which the max activity is 6.81% [at 0.5 µM]. As for `CO[C@H]1CN(C)C(=O)c2cc(NC(=O)Nc3ccc(F)cc3)ccc2OC[C@H](C)NC[C@@H]1C`, the max activity was -22.1%. The figure for `CO[C@@H]1CN(C)C(=O)c2cc(NC(=O)Nc3ccc(F)cc3)ccc2OC[C@H](C)NC[C@H]1C` is -13.4% [at 1.95 µM]; for `CO[C@H]1CN(C)C(=O)c2cc(NC(=O)Nc3ccc(F)cc3)ccc2OC[C@@H](C)NC[C@@H]1C` it is -7.9% [at 0.5 µM]; for `CO[C@@H]1CN(C)C(=O)c2ccc(NC(=O)Nc3ccc4c(c3)OCO4)cc2OC[C@H](C)NC[C@H]1C` it is -8.6% [at 0.5 µM].

On to `C[C@@H]1CN([C@H](C)CO)C(=O)c2cc(NC(=O)Nc3ccc4c(c3)OCO4)ccc2O[C@H]1CN(C)Cc1ccccc1`, for which the max activity is 22.6%. The figure for `COc1ccc(NC(=O)N[C@H]2C=C[C@@H](CC(=O)NC3CCCCC3)O[C@H]2CO)cc1` is -14.6% [at 1.95 µM]; for `COc1ccc(CN(C)C[C@H]2OCCCC[C@@H](C)Oc3ccc(NC(=O)Nc4ccc(F)cc4)cc3C(=O)N([C@@H](C)CO)C[C@@H]2C)cc1` it is 19.8% [at 8 µM]; for `COCC#Cc1ccc2c(c1)O[C@H](CN(C)C)[C@@H](C)CN([C@H](C)CO)S2(=O)=O` it is 7.09%. Next, `CO[C@H]1CN(C)C(=O)c2cc(NC(=O)c3ccccc3)ccc2OC[C@@H](C)N(C)C[C@@H]1C`: -8.25% [at 8 µM]. Next, `C[C@@H]1CN([C@@H](C)CO)C(=O)c2c(c3ccccc3n2C)-c2ccccc2CO[C@@H]1CN(C)S(=O)(=O)c1cccc(F)c1`: 6.96% [at 8 µM]; `C[C@H](CO)N1C[C@H](C)[C@H](CN(C)C(=O)[C@H](C)c2ccccc2)OCc2ccccc2-c2ccccc2C1=O`: 12.5% [at 1.95 µM]. `C[C@H](CO)N1C[C@H](C)[C@@H](CN(C)C(=O)Nc2ccccc2)Oc2c(NC(=O)Nc3ccc(C(F)(F)F)cc3)cccc2C1=O`: the max activity is 46.6% [at 8 µM]. The figure for `C[C@@H]1CN([C@H](C)CO)C(=O)c2cccc(NC(=O)Nc3ccc(C(F)(F)F)cc3)c2O[C@@H]1CN(C)C(=O)Nc1cccc2ccccc12` is 40.5% [at 1.95 µM]; for `C[C@@H]1CN([C@@H](C)CO)C(=O)c2cccc(NC(=O)Nc3ccc(C(F)(F)F)cc3)c2O[C@H]1CN(C)C(=O)Nc1cccc2ccccc12` it is 30.6% [at 1.95 µM].

Regarding `C[C@@H]1CN([C@@H](C)CO)C(=O)c2cccc(NC(=O)Nc3ccc(C(F)(F)F)cc3)c2O[C@H]1CN(C)C(=O)Nc1ccccc1`, the max activity was 29.3%. Next, `C[C@@H]1CN([C@H](C)CO)C(=O)c2cccc(NC(=O)Nc3ccc(C(F)(F)F)cc3)c2O[C@H]1CN(C)C(=O)Nc1ccccc1`: 25.7% [at 8 µM]; `C[C@H]1CN([C@@H](C)CO)S(=O)(=O)c2ccc(-c3ccccc3F)cc2O[C@@H]1CN(C)Cc1ccncc1`: 27%.

Consider `C[C@H](CO)N1C[C@H](C)[C@@H](CN(C)C(=O)C2CCCCC2)Oc2ncc(-c3ccccc3F)cc2C1=O`, for which the max activity was -11.4% [at 8 µM]. The figure for `C[C@H]1CN([C@@H](C)CO)C(=O)Cc2cc(NS(C)(=O)=O)ccc2O[C@H]1CN(C)Cc1ccccc1` is 10.4%; for `COc1ccccc1C(=O)Nc1ccc2c(c1)OC[C@@H](C)N(CC1CC1)C[C@@H](C)[C@H](OC)CN(C)C2=O` it is 19.1%; for `CO[C@@H]1CN(C)C(=O)c2ccc(NC(=O)c3nc4ccccc4s3)cc2OC[C@@H](C)N(Cc2ccncc2)C[C@H]1C` it is 30.6%.
